This is a sample that favours compounds with a hit; in the whole collection about 2.5% have one here.
F508del corr – correctors of CFTR F508del function in bronchial epithelial cells | CFBE cells, YFP halide quenching; stimulated with forskolin plus potentiator P3; % fluorescence drop versus neutral controls | activity (quench increase), % at 7.58 µM | 350,000 compounds, 0.36% hits | AID 720511;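 active means mean added fluorescence quench of at least 8% versus neutral control, with both replicates also reaching 8%; inconclusive means only one of the mean or replicate conditions met; inactive means mean below 8% and not both replicates reaching 8%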;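 further: cells transiently co-express mutant CFTR-F508del with the halide-sensitive YFP; corrector assay measuring rescue of mutant channel to the surface after 24 h compound exposure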
PAX8 reporter – lowers PAX8-driven luciferase in RMG-I cells; RMG-I TPO-luciferase reporter, SteadyGlo, 24 h; inhibition, % at 12.6 µM; 360,000 compounds, 1.2% hits;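 active means mean replicate inhibition at least 60% with every replicate also reaching 60%; inconclusive means only one of the two criteria is met; inactive means mean below 60% and not all replicates reaching 60%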;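 further: luciferase light reporting Pax8 driven TPO promoter activity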
FXN GAA850 act – activators of GAA850 frataxin (FXN) promoter. HEK293 lucGAA850 FXN promoter luciferase reporter, 24 h; percent of 10 µM SAHA response. activation, % at 6 µM. 360,000 compounds, 0.56% hits;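 active means activation above the average of all compounds screened plus 3 SD, cutoff fixed separately per campaign, cut at about 7.5% in these data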
EWS-Fli inh – EWS/Fli transcriptional activity inhibition. inhibition, % at 12.6 µM. AID 651661. 350,000 compounds, 0.67% hits. A673 NR0B1-luciferase reporter, viability-normalised;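 active means mean inhibition of at least 50% after viability correction, with every replicate also passing that limit; inconclusive means mean reaches 50% but only one of two replicates passes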;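 further: firefly luciferase signal divided by Alamar Blue viability fluorescence both relative to DMSO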
HIV Env fusion – HIV envelope-mediated fusion inhibition | HeLa-JRFL Env/CEM21 cell fusion, luciferase | inhibition, % at 12.3 µM | 360,000 compounds, 1.1% hits | AID 651610;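 active means mean replicate inhibition score of at least 50 and every replicate individually at or above 50; inconclusive means only one of the two criteria met; inactive means mean below 50 and not all replicates reaching 50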
Large screens that a line does not name were inactive; ! = not active in a repeat.

NC(=O)c1cc([N+](=O)[O-])cc([N+](=O)[O-])c1	none
COC(=O)[C@@H]1[C@@H](CO)[C@@H]2Cn3c(ccc(-c4ccncc4)c3=O)[C@H]1N2S(=O)(=O)c1ccccc1F	none (no result: FXN GAA850 act, HIV Env fusion)
CCCc1nc2ccc(Br)cc2c(=O)n1-c1ccc([N+](=O)[O-])c(C(F)(F)F)c1	PAX8 reporter 93 (no result: F508del corr, EWS-Fli inh)
CC[C@H]1CN2CCC1C[C@@H]2[C@@H](O)c1ccnc2ccc(OC)cc12 (stereo partly specified)	none
Cc1cccc(N=C2c3cc([N+](=O)[O-])ccc3-c3c2cc([N+](=O)[O-])cc3[N+](=O)[O-])c1	PAX8 reporter 66, HIV Env fusion inconclusive
COC(=O)[C@@H]1[C@@H](CO)[C@@H]2Cn3c(ccc(-c4ccccc4)c3=O)[C@H]1N2CC1CC1	none (no result: PAX8 reporter, FXN GAA850 act, HIV Env fusion)
O=C1NC(=O)C(=Cc2ccc(N3CCOCC3)o2)C(=O)N1	F508del corr 9.2
CC(=O)OC(C)(C)/C=C/C(=O)C(C)(O)C1C(O)CC2(C)C3CC=C4C(CC(O)C(=O)C4(C)C)C3(C)C(=O)CC12C (stereo unspecified)	PAX8 reporter 108, HIV Env fusion 65
c1ccc(C[n+]2ccccc2)cc1	none
COC(=O)[C@H]1[C@H](CO)[C@H]2Cn3c(cccc3=O)[C@@H]1N2C(=O)C1CCCC1	none (no result: PAX8 reporter, FXN GAA850 act, HIV Env fusion)
C[n+]1c(-c2ccccc2)cc(-c2ccc(O)cc2)cc1-c1ccccc1	none
CCCCn1nnnc1C(CCc1ccccc1)N1CCC(n2c(=O)[nH]c3ccccc32)CC1 (stereo unspecified)	PAX8 reporter 81 (no result: FXN GAA850 act)
CC(=O)OC(C)(C)/C=C/C(=O)[C@](C)(O)[C@H]1[C@H](O)C[C@@]2(C)[C@@H]3CC=C4[C@H](C[C@H](O)C(=O)C4(C)C)[C@]3(C)C(=O)C[C@]12C	none (no result: F508del corr, PAX8 reporter, EWS-Fli inh, HIV Env fusion)
CC(=O)OC1C(O)C(C)OC(OC2C(OC(=O)C3CCC4C(C3)OC3(CC(OC(=O)/C=C/c5ccccc5)C(C)CO3)C43CO3)OC(C)C(O)C2OC(C)=O)C1O (stereo unspecified)	PAX8 reporter 104, HIV Env fusion 72
CC(C)(C)c1cc([N+](=O)[O-])cc(C(C)(C)C)c1O	PAX8 reporter 67, HIV Env fusion 58 (no result: FXN GAA850 act)
N#CC(C#N)=NNc1ccc(-n2ccc(C(F)(F)F)n2)cc1	PAX8 reporter 94
COc1cccc(OC)c1C1=NCC(=O)Nc2c1oc1ccc(Br)cc21	PAX8 reporter 76
Cc1c(C(=O)c2cccc3ccccc23)c2cccc3c2n1[C@H](CN1CCOCC1)CO3	PAX8 reporter 101
CCCCn1nnnc1C(CCSC)N1CCC(n2c(=O)[nH]c3ccccc32)CC1 (stereo unspecified)	none (no result: FXN GAA850 act)
COc1cccc(-c2ccc3n(c2=O)C[C@@H]2[C@@H](CO)[C@H](C(=O)O)[C@H]3N2Cc2ccccc2F)c1	none (no result: F508del corr, FXN GAA850 act)
C=CCN1C(=O)/C(=C/c2ccc(N3CCOCC3)o2)C(=O)NC1=S	none (no result: F508del corr, EWS-Fli inh)
CCN(CC)c1ccc(C=C2C(=O)N(C)C(=S)N(C)C2=O)o1	PAX8 reporter 78 (no result: HIV Env fusion)
CCC(C)NC(=O)CCC(=O)OC1O[C@H]2OC3(C)CC[C@H]4[C@H](C)CCC(C1C)C24OO3 (stereo partly specified)	none
COC(=O)C1=C(c2cc3ccccc3o2)C[C@@H]2CC[C@H]1N2C(=O)N1CCCC1	none
CC1=CC2OC3CC4OC(=O)C=CC=CC(=O)OCCC(C)C(O)C(=O)OCC2(CC1O)C4(C)C31CO1 (stereo unspecified)	none (no result: F508del corr, PAX8 reporter, EWS-Fli inh, HIV Env fusion)
CN(C)[C@@H]1C(=O)C(C(N)=O)=C(O)[C@@]2(O)C(=O)C3=C(O)c4c(O)cccc4[C@@](C)(O)C3C[C@@H]12 (stereo partly specified)	FXN GAA850 act 19
CC1CCCN(c2ccc(C(=O)N3CCC4(CC3)OCCO4)cc2[N+](=O)[O-])C1 (stereo unspecified)	none
CC=Cc1ccc2n(c1=O)C[C@@H]1[C@@H](CO)[C@H](C(=O)O)[C@H]2N1S(=O)(=O)c1ccccc1F (mixture of isomers)	none (no result: F508del corr, FXN GAA850 act)
COc1ccc(-[n+]2c(-c3ccccc3)cc(-c3ccccc3)cc2-c2ccccc2)cc1	PAX8 reporter 92 (no result: FXN GAA850 act)
NC(N)=Nc1ccc2[nH]c3c(c2c1)C[C@@]1(O)[C@H]2Cc4ccc(O)c5c4[C@@]1(CCN2CC1CC1)[C@H]3O5	FXN GAA850 act 11 (no result: F508del corr, PAX8 reporter, EWS-Fli inh, HIV Env fusion)
O=C(Nc1cccc(OC(=O)N2CCOCC2)c1)N1CCOCC1	HIV Env fusion 72 (no result: F508del corr, EWS-Fli inh)
CCOc1cc(CNCCc2c[nH]c3ccccc23)cc(Cl)c1OCC	HIV Env fusion 68 (no result: F508del corr)
O=C(O)C[C@@H]1CC[C@H]2NC[C@@H](O)COC[C@@H]2O1	none (no result: FXN GAA850 act)
Fc1ccc(C[n+]2c(-c3ccccc3)cc(-c3ccccc3)cc2-c2ccccc2)cc1	PAX8 reporter 89 (no result: FXN GAA850 act)
COC(=O)C1=C(c2cc3ccccc3o2)C[C@@H]2CC[C@H]1N2C(=O)N1CCCCC1	EWS-Fli inh 58
COc1ccc(C#Cc2ccc([C@H]3[C@H]4CN(C(=O)Cc5ccncc5)CCCCN4[C@H]3CO)cc2)cc1	none (no result: FXN GAA850 act, EWS-Fli inh, HIV Env fusion)
CCC(C)C(NC(=O)CCCNC(=O)CCC(=O)OC1O[C@H]2OC3(C)CC[C@H]4[C@H](C)CCC(C1C)C24OO3)C(=O)O (stereo partly specified)	PAX8 reporter 74, HIV Env fusion 58
O=C(NC[C@H]1CC[C@H]2[C@H](CN2Cc2cccnc2)O1)C1CC1	none (no result: FXN GAA850 act)
CN(C)[C@@H]1C(=O)C(C(N)=O)=C(O)[C@@]2(O)C(=O)C3=C(O)c4c(O)cccc4[C@@](C)(O)[C@H]3[C@H](O)[C@@H]12	none
COc1ccc(C#Cc2ccc([C@H]3[C@H](CO)N4CCCCN(C(=O)Cc5cccnc5)C[C@@H]34)cc2)cc1	none (no result: FXN GAA850 act, HIV Env fusion)
Cc1cc(C)n(-c2ccc(NN=C(C#N)C#N)cc2)n1	none
Oc1ccc(-[n+]2c(-c3ccccc3)cc(-c3ccccc3)cc2-c2ccccc2)cc1	PAX8 reporter 90, HIV Env fusion inconclusive
CC(=O)OC(C)(C)/C=C/C(=O)C(C)(O)C1[C@H](O)C[C@@]2(C)C3CC=C4C(CC[C@@H](O)C4(C)C)[C@]3(CO)C(=O)C[C@]12C (stereo partly specified)	PAX8 reporter 112
CC=Cc1ccc2n(c1=O)C[C@@H]1[C@@H](CO)[C@H](C(=O)OC)[C@H]2N1C(=O)CC (mixture of isomers)	none (no result: F508del corr, PAX8 reporter, FXN GAA850 act, HIV Env fusion)
Clc1ccc(C[n+]2c(-c3ccccc3)cc(-c3ccccc3)cc2-c2ccccc2)cc1	PAX8 reporter 97, HIV Env fusion 107
CC(=O)OC1C(=O)OCC23CCC4(C)OC4C2OC2CC(OC(=O)C=CC=CC(=O)OCCC1C)C3(C)C21CO1 (stereo unspecified)	PAX8 reporter 103, HIV Env fusion 77
COC(=O)[C@H]1[C@H](CO)[C@H]2Cn3c(ccc(-c4ccc(F)cc4)c3=O)[C@@H]1N2Cc1cccnc1	none (no result: F508del corr, PAX8 reporter, FXN GAA850 act)
O=C(Cc1cccnc1)N1CCCCN2[C@@H](CO)[C@H](c3ccc(C#CC4CC4)cc3)[C@@H]2C1	none (no result: FXN GAA850 act, HIV Env fusion)
CCC(COC(=O)c1cc(OC)c(OC)c(OC)c1)(c1ccccc1)N(C)C (stereo unspecified)	F508del corr 9.0!

Screening results: PubChem BioAssay, several laboratories
